Screens from PubChem BioAssay.
3T3 cytotox: Cytotoxic Profiling in NIH 3T3 Cell Line of Diverse Libraries Using Quantitative High-Throughput Screening | NIH 3T3 viability, CellTiter-Glo ATP luminescence, 48-72 h | Potency, µM (doses to about 96.7 µM), for the others: top-dose activity change, negative = cytotoxicity, actives largely listed as inhibitors | 94,000 tested, 4.3% active | AID 1345082, 2018; also: nearly all actives have a fitted effect of over 55% in size
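Cells were seeded at 400 per well, treated with pin-transferred compound, and kept 48 or 72 hr at 37 °C before CellTiter-Glo addition and luminescence imaging of cellular ATP.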
HEK293 tox: Cytotoxic Profiling in HEK 293 Cell Line of Diverse Libraries Using Quantitative High-Throughput Screening. HEK 293 viability, ATP luminescence (CellTiter-Glo), 48-72 h. Potency, µM (top dose mostly 115 µM), for the others: at the highest dose activity change, negative = cytotoxicity, usual class: inhibitors. 94,000 tested, 6.6% active; also: nearly all actives have a fitted effect of over 60% in size
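qHTS cytotoxicity; HEK 293, 250 cells/well; compound pinned; 48 or 72 hr, 37 degree Celsius, 5% CO2, 95% humidity; CellTiter-Glo, 10 min RT; luminescence (ATP).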
NPR1 antag: Natriuretic polypeptide receptor (hNpr1) antagonism - Primary qHTS. Atrial natriuretic peptide receptor 1 (Homo sapiens), P16066. HEK293 hNpr1 GloSensor cGMP, ANP-stimulated luminescence. Potency, µM (highest dose often 46.3 µM), without a hit: top-dose activity change, negative = inhibition, hits mostly inhibitors. 76,000 tested, 1.6% active. AID 1347048, 2019; calls by dose curve; also: nearly all actives have a fitted effect of over 60% in size
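Compound pre-incubated 30 min at room temperature on GloSensor-loaded HEK293 cells stably carrying hNpr1 and the pGS-40F cGMP biosensor. Stimulation uses hNppA at 0.1 nM final; luminescence is taken at baseline and 20 min post-agonist.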
Luciferase inh: Firefly luciferase inhibition profiling of diverse chemical library using quantitative high-throughput screening; Luciferin 4-monooxygenase (Photinus pyralis), P08659; purified P. pyralis luciferase, luminescence, biochemical; Potency, µM (top dose mostly 115 µM), usual class: inhibitors; 76,000 tested, 2.5% active; AID 1347043, 2019; also: nearly all actives have a fitted effect of over 65% in size
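Luminescence read by CCD imaging after purified firefly luciferase (10nM final) was added to substrate buffer holding 10uM D-luciferin and 10uM ATP, pH 7.5, pre-dosed with compound.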
GPT2 inh: Primary qHTS assay for inhibitors of Glutamate pyruvate transaminase 2 (GPT2). AID 1671188, 2021. Recombinant GPT2, coupled pyruvate oxidase/HRP Amplex Red fluorescence. 100,000 tested, 0.25% active. Potency, µM (doses to about 57.7 µM), without a hit: at the highest dose activity change, negative = inhibition, most hits filed as inhibitors. Alanine aminotransferase 2 (Homo sapiens), Q8TD30; also: nearly all actives have a fitted effect of over 60% in size
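Inhibition is scored from Amplex Red fluorescence generated when pyruvate oxidase and HRP act on pyruvate released by GPT2. Reactions contain 10ng/uL enzyme, 250uM a-KG and 2mM L-alanine and run 30 min at room temperature.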
* marks the source's active call; other numbers are inactive results; i = inactive; ? = inconclusive; . = not tested or not shown; ! = repeats disagree; [ ] = dose if it differs, or a comment. Compounds with a hit are over-represented: about 10% of the library has one in this group of screens. Unless noted, calls follow the shape of the dose curve; as a rule, active = well fitted curve in the direction sought with a large enough effect; inconclusive = small, poorly fitted or top-dose-only effect, or another doubt; inactive = no such curve, though single readings can be large; an effect the other way counts as inactive or inconclusive. % is scaled to controls: 0 for no effect and ±100 for the full control effect; potency is read from the fitted curve at half-maximal effect.

SMILES	3T3 cytotox	HEK293 tox	NPR1 antag	Luciferase inh	GPT2 inh
COc1ccc(-c2ccc3ncc(Nc4ccc(C(N)=O)cc4)n3n2)cc1OC	17.8µM*	?	2.5%[70.6 µM]	i	-15.2%[88.5 µM]
O=[S+]([O-])(c1ccccc1)N1CCc2nc(C3CC3)nc(-c3ccc(Cl)cc3)c2C1	-0.8%	-20.2%	0.0%	i	3.0%
CCOc1ccccc1CN1CC[C@H](c2n[nH]c(C)n2)[C@H](NC(=O)C2CCOCC2)C1	i	-22.0%	3.7%	i	i
COc1ccc(CN2Cc3[nH]cnc3C[C@H]2c2nc(-c3ccccn3)no2)cc1	?	?	-17.7%[70.6 µM]	35.5µM*	i
COc1ccc(CNC[C@H]2O[C@H](Cc3cc(-c4ccccc4)on3)CC[C@@H]2O)cc1	39.8µM*	89.1µM*	-18.7%[70.6 µM]	i	0.2%[88.5 µM]
COc1ccccc1-c1ccc(CN2CCCCC2C(=O)NCc2ccccc2F)cc1 (stereo not given)	?	39.8µM*	.	.	.
c1ccc(CCCN2CC[C@H](c3nnc(-c4ccccc4)o3)C2)cc1	?	?	-2.9%[70.6 µM]	i	-12.1%[88.5 µM]
CCC(CC)C(=O)N1CCC2(CC1)CC(N(Cc1ccc(F)cc1)C1CC1)CCO2 (stereo not given)	?	39.8µM*	-24.5%	i	i
COc1cccc(-c2cn3cc(C(=O)N4CCOCC4)nc3s2)c1	-26.8%	-13.9%	.	.	2.1%
CC(C)CC(=O)Nc1ccc([C@H]2OCC(=O)N(Cc3nccn3C)[C@@H]2CO)cc1	-1.2%[174 µM]	i	4.2%[70.6 µM]	i	i
Cc1cccc(NC(=O)N2CC3CN(C)CC(C2)O3)c1	-5.1%	3.7%	-13.1%	i	i
NC1CC(c2nnc(COc3ccc4c(c3)CCNCC4)n2C2CC2)C1 (stereo not given)	?	17.8µM*!	1.4%	i	-6.1%
COc1ccccc1-c1ccc(CN2CCC(NC(=O)c3ccc(Cl)cc3)C2)cc1 (stereo not given)	14.1µM*	25.1µM*	.	.	.
CN1CCC(NC(=O)C2(C)CN(C)Cc3ccc(Nc4ccccc4)nc32)CC1 (stereo not given)	?	?	1.4%[70.6 µM]	i	i
Cc1ncccc1C(=O)N1CCC(Oc2cnc3c(ccn3-c3cncnc3)c2)CC1	70.8µM*	-12.6%[172 µM]	1.4%[70.6 µM]	i	4.1%[88.5 µM]
CC(C)NC[C@H](O)c1ccc(O)c(O)c1	.	.	.	.	3.55µM*!
O=C(NCCc1ccncc1)c1ccc(-c2nnc3ccc(NC(=O)C4CCC4)cn23)cc1	i	?	4.0%	?	-5.0%
C[C@H]1CCCN1C(=O)c1nnc(COc2cccc(C(F)(F)F)c2)n1-c1cccnc1	100µM*	?	0.2%[70.6 µM]	i	i
Cc1nn2c(c1-c1ccccc1-c1ccccc1)N(C(=O)c1ccnn1C)CCC2	?	-21.2%[172 µM]	-1.4%[70.6 µM]	i	1.0%[88.5 µM]
CN(C(=O)Nc1ccc(Cl)cc1)C1CCc2ccccc21 (stereo not given)	-28.2%[138 µM]	?	-11.2%[70.6 µM]	i	3.9%[88.5 µM]
c1cc(-c2n[nH]c(CC3CCNC3)n2)ccn1 (stereo not given)	2.3%	3.2%	-1.0%	i	i
Cc1noc(-c2ccccc2Cl)c1C(=O)NCCOc1ccccc1	?	?	2.7%	i	i
CC(C)C(=O)N1CCc2ccc(OCc3nc(C(=O)N4CCCC4)co3)cc2C1c1cccc(F)c1 (stereo not given)	?	?	-2.9%	i	-9.1%
COc1ccc(CCC(=O)N2CCC3(CCC3OC)CC2)cc1 (stereo not given)	-23.0%	-16.8%	.	.	4.2%
CC(=O)N1CCC(N[C@H]2CC(C)(C)[C@@H]3C[C@@](C)(O)CC[C@]23CCC(=O)NCCN2CCOCC2)CC1	-4.6%	1.9%	-19.4%	i	i
SMILES	3T3 cytotox	HEK293 tox	NPR1 antag	Luciferase inh	GPT2 inh
COCCN1CCNc2nc(COc3ccccc3OC(F)(F)F)n(Cc3ccccc3)c2C1=O	?	?	-1.1%	i	i
Cc1ccc(Nc2ccnc(N3CCCC(C(=O)NCCCc4ccccc4)C3)n2)cc1 (stereo not given)	?	5.01µM*	.	.	i
O=C(NCc1ccncc1)c1ccc(Cn2ccn3nc4c(c3c2=O)CCCC4)cc1	?	?	-16.2%	i	i
O=C(c1ccco1)N1C[C@@H]2C(CN(CC#Cc3ccccc3)C3CC3)[C@@H]2C1 (stereo not given in full)	?	?	1.9%	i	0.1%
COc1ccc(C(=O)NC2CCCN(c3ccc4nnc(C5CC5)n4n3)C2)cc1 (stereo not given)	-17.9%	-26.4%	.	.	.
CCOC(=O)C1CCN(C(=O)c2cc(-c3ccc(F)cc3)c3nncn3n2)CC1	?	-27.6%	.	.	i
Cc1ccc(C(=O)NC2CCN(c3nccc(Nc4ccccc4F)n3)CC2)cc1	?	22.4µM*	.	.	1.4%
CCc1ccc(N2CC(c3noc(-c4cccc(OC)c4OC)n3)CC2=O)cc1 (stereo not given)	28.2µM*	79.4µM*	2.7%	i	i
O=C(Cc1ccc(F)cc1)N1CCCN(CCc2ccccc2)c2ccccc21	35.5µM*	?	.	.	i
CN1CCCN(C(=O)Cc2ccc(OC(F)(F)F)cc2)c2ccccc21	39.8µM*	?	-1.4%	i	-0.2%
CN(C)C1CCN(Cc2cc3cc4c(cc3nc2-c2ccc(Cl)cc2)OCO4)C1 (stereo not given)	?	?	-11.0%	28.2µM*	-17.9%
CCCNc1cc(N2CCC(CCC(=O)N3CCN(c4ccccc4F)CC3)CC2)ncn1	?	?	12.6µM*	?	i
COc1cc(OC)cc(C(=O)N2CCC3(CC2)NC(=O)N(c2ccc(F)cc2)N3)c1	25.1µM*	28.2µM*	-26.4%	i	?
COc1ccccc1CC(=O)N1CCN(c2cc(-c3cccs3)[nH]n2)CC1	?	39.8µM*	?	i	3.1%
O=C(c1cc(F)cc(F)c1)N1CCC(c2n[nH]c(=O)n2-c2ccccc2)CC1	-13.5%	2.2%	9.3%	i	-16.0%
Cc1cc(-c2cnc(Nc3ccc(F)cc3)c3c2CCO3)ccn1	?	?	-17.7%[70.6 µM]	i	i
Cc1noc(C)c1-c1cnc2[nH]cc(CC(=O)NCc3cccnc3)c2c1	31.6µM*	?	0.4%[70.6 µM]	i	i
C[C@H]1CCCN1C(=O)c1nnc(CNc2ccccc2Cl)n1-c1ccccc1	100µM*	?	-28.9%[70.6 µM]	i	0.8%[88.5 µM]
Cc1nnc(-c2cc(-c3cccnc3)ccn2)n1C1CCCCC1	89.1µM*	i	4.7%[70.6 µM]	i	1.6%[88.5 µM]
COc1cccc(-c2ccc(C(=O)N3CCC(C(=O)NCc4ccc(F)cc4)CC3)cc2)c1	?	?	.	.	i
O=C(NCc1ccccc1F)C1CCN(c2ccnc3ccnn23)CC1	?	15.8µM*	.	.	2.7%
